PubChem BioAssay AID1159580 (chemical genetic matrix, 2015)
The whole screen tested about 5,500 compounds, of which about 2,000 (36%) were called active. About 18% were inconclusive and are not listed. Rule as the data show it: active = normalized growth mostly below about 0.91 (no sharp cut-off); inconclusive = no clear call, values can overlap the other calls; inactive = mostly above about 0.92. This is one part of the list.

Experiment: chemical genetic growth profiling, strain panel (AID 1159580);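 also: tested at 20 µM; growth read once vehicle control cultures reached saturation at 30 °C; 1 = growth at the plate median or of vehicle wells; lower values mean less growth of the strain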
Conditions: S. cerevisiae deletion strains, growth OD

Measured: normalized growth

CCC(=O)c1ccc2c(c1)N(CCCN(C)C)c1ccccc1S2
inactive: locus YAL040C, strain CLN3, active compounds read low 0.997 | locus YCL061C, strain MRC1 (second series), active compounds read low 1 | locus YDR150W, strain NUM1, active compounds read low 1.01 | locus YDR363W, strain ESC2, active compounds read low 1.02 | locus YER002W, strain NOP16, active compounds read low 1.01 | locus YGR229C, strain SMI1, active compounds read low 0.986 | locus YJR075W, strain HOC1, active compounds read low 0.985 | locus YNL153C, strain GIM3, active compounds read low 1.16 | locus YNL175C, strain NOP13, active compounds read low 1.02 | locus YNL197C, strain WHI3, active compounds read low 1.05 | locus YNL224C, strain SQS1, active compounds read low 1.07 | locus YNL322C, strain KRE1, active compounds read low 0.971 | locus YOR083W, strain WHI5 (second series), active compounds read low 1 | locus YPL055C, strain LGE1, active compounds read low 0.988
